The values that follow come from PubChem BioAssay (NCATS).

SMILES strings stand for the structures. Inconclusive results are not listed. Calls of active or inactive are those of the source. Calls come from the whole dose curve; as a rule, active = well fitted inhibition curve with a large enough effect; inconclusive = small, poorly fitted or top-dose-only effect; inactive = no such curve, though single readings can be large or run the other way.
Potency is the fitted concentration of half-maximal effect.

The nature of the test: BET inhibitor-based combinations targeting novel dependencies in MECOM-rearranged (r) AML: OCI-AML3 cell line (AID 2202232). Note: nearly all actives have a fitted effect of over 35% in size. To be noted: CellTiter-Glo luminescence, 48 h; Potency: OCI-AML3 viability; series mostly up to 46 µM. The method in brief: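 Viability of cells (500 per well) is scored by luminescent CellTiter-Glo at 48 hr post-dosing. Eleven-point titrations are normalized to DMSO and empty controls and reduced to AUC values.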
On the technique in general: ATP-based viability assays read luminescence as a measure of living cells.
Take `O=C(Nc1ncc(SCCN2CCCC2)s1)[C@]1(c2ccc(S(=O)(=O)C3CC3)cc2)C[C@H]1C1CCCCC1`: the Potency was 20.9 µM (active).

In the case of `Nc1ncc(C(=O)NC2CN(C(=O)C3CC3)C2)c2ccc(-c3cccc(F)c3)nc12`, the Potency is 7.42 µM (active).

In the case of `N#CCC1(n2cc(-c3ncnc4[nH]ccc34)cn2)CN(C2CCN(C(=O)c3ccnc(C(F)(F)F)c3F)CC2)C1`, the Potency was 1.66 µM (active).

In the case of `O=C(O)C[C@H]1CCc2c1[nH]c1ccc(OCc3ccc(C4CCCC4)c(C(F)(F)F)c3)cc21`, the Potency is 13.2 µM (active).

Consider `COC1CC(C(=O)c2ccc3c(N)ncc(-c4ccc(-c5cnn(C)c5)cc4)c3n2)C1` (stereo not drawn), for which the Potency was 8.33 µM (active).

`CCc1ccc(N(CC(C)C)S(=O)(=O)c2ccc(OCC3CCOCC3)c(CO)c2)cc1`: the Potency is 14.8 µM (active).

Turning to `Cc1ccc2nc(NCCN)c3ncc(C)n3c2c1`, the Potency was 9.34 µM (active).

With `COc1ccc(-c2oc3ncnc(N)c3c2-c2ccc(NC(=O)Nc3cc(C(F)(F)F)ccc3F)cc2)cc1`, the Potency is 10.5 µM (active).

For `C=C[C@@H]1CN2CCC1C[C@H]2[C@H](O)c1ccnc2ccc(OC)cc12` (stereo partly drawn), the Potency was 20.9 µM (active).

Consider `O=C(NC1CC1)c1cccc(-c2ccc3c(NC(=O)C4CC4)n[nH]c3c2)c1`, for which the Potency is 10.5 µM (active).

On to `COc1cc(C(=O)NC(N)=Nc2ccc(C)c(NC(=O)c3ccc(-c4ccccc4)cc3)c2)cc(OC)c1OC`, for which the Potency is 18.6 µM (active).

In the case of `COc1ccc2c(c1)c(C1=C(c3c[nH]c4ccccc34)C(=O)NC1=O)cn2CCCN(C)C`, the Potency was 20.9 µM (active).

For `C[C@@]12O[C@@H](C[C@]1(O)CO)n1c3ccccc3c3c4c(c5c6ccccc6n2c5c31)CNC4=O`, the Potency is 0.417 µM (active).
